Reference: PubChem BioAssay AID1626 (SRMLSC, 2009)
Hit rate of the full screen: of about 220,000 compounds, about 2,000 (0.91%) were called active. Inconclusive results (about 2%) are left out. Cut-off read from the data, not from the text of the source: inconclusive = inhibition above about 80% without an active follow-up result; inactive = below that; test concentration not stated here. A selection follows. Potency and affinity values are given separately.

Experiment: M. tuberculosis H37Rv growth inhibitors, H37Rv strain (AID 1626);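 note: bacteria incubated seven days before Alamar blue readout; 0% = bacteria only wells and 100% = bacteria with antibiotic wells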
Settings: active compounds read high, concentration not given here

SMILES | inhibition
O=C(NN1C(=O)C2C3C=CC(O3)C2C1=O)c1cccc(Br)c1 (stereo unspecified) | 5.77% (inactive)
Cc1c(C(=O)NCC2CCCO2)cccc1[N+](=O)[O-] (stereo unspecified) | 2.82% (inactive)
O=C(NCc1cccc(C(F)(F)F)c1)C1CCN(c2ncccn2)CC1 | -1.47% (inactive)
O=C(O)CCc1nc2ccccc2n(CCc2ccccc2)c1=O | -8.81% (inactive)
O=C(C1CC(c2ccc(F)cc2)=NO1)N1CCc2ccccc2C1 (stereo unspecified) | -0.85% (inactive)
O=C(c1cccc(F)c1)N1CCN(C(=O)c2nn3cccnc3c2Cl)CC1 | 0.18% (inactive)
O=C(c1ccc(F)cc1)C1CCN(C(=O)c2ccncc2)CC1 | -7.5% (inactive)
O=C(/C=N/O)Nc1ccc2sc3ccccc3c2c1 | 50.4% (inactive)
N#Cc1c2n(c3c(=O)n(CC(=O)c4ccc(Br)cc4)cnc13)CCCC2 | 1.64% (inactive)
CC(C)CCN1CCN(Cc2nc(-c3ccccc3)cs2)CC1CCO (stereo unspecified) | 4.13% (inactive)
O=C(CSc1ncnc2nc[nH]c12)c1ccc([N+](=O)[O-])cc1 | -0.96% (inactive)
Cn1cnc([N+](=O)[O-])c1Sc1ncnc2nc[nH]c12 | 7.31% (inactive)
COc1cc(/C=N/NC(=O)c2cncc(Br)c2)ccc1OC(=O)c1ccc2c(c1)OCO2 | -4.21% (inactive)
OCC1(CCOc2ccccc2)CCN(CC2=Cc3cc(Cl)ccc3OC2)CC1 | 6.89% (inactive)
COc1cccc(CC2(CO)CCCN(Cc3cc4ccccc4[nH]3)C2)c1 (stereo unspecified) | 9.65% (inactive)
COc1cccc(CC2(CO)CCCN(Cc3ccc(C)s3)C2)c1 (stereo unspecified) | 4% (inactive)
COc1ccc2[nH]c(CN3CCC(CO)(CCOc4ccccc4)CC3)c(C)c2c1 | -2.25% (inactive)
COc1cc(OC)cc(C(=O)NCC(=O)OCC(=O)N2c3ccccc3NC(=O)C2(C)C)c1 | -1.81% (inactive)
COc1ccc(CN2CCN(CCCc3ccccc3)CC2)c(OC)c1 | 1.06% (inactive)
COc1cccc(C2C(C(=O)c3cc4cccc(OC)c4o3)=C(O)C(=O)N2c2cc(C)on2)c1OC (stereo unspecified) | -9.58% (inactive)
COc1cc2c(cc1OC)C(C)N(C(=O)c1cc3ccccc3o1)CC2 (stereo unspecified) | 3.79% (inactive)
Cc1cc(=O)oc2cc(OCC(=O)Nc3ccc(S(=O)(=O)N(C)C)cc3)ccc12 | -9.04% (inactive)
O=C(Nc1ccc(F)cc1)N1CCN(c2nc3ccccc3s2)CC1 | 6.46% (inactive)

SMILES | inhibition
O=C(Nc1ccccc1)N1CCN(c2nc3ccccc3s2)CC1 | -10% (inactive)
CC(=O)Cc1nsc(NC(=O)c2ccc(-c3ccc(Cl)cc3Cl)o2)n1 | -7.01% (inactive)
Cc1ccc(OCC(=O)N(Cc2cccs2)C2CCS(=O)(=O)C2)cc1C (stereo unspecified) | 1.52% (inactive)
CC(C)C1OC(c2cccc(NC(=O)c3cccs3)c2)OCC1(C)C (stereo unspecified) | 3.13% (inactive)
CCCCOc1ccc(CSCCN=C(N)N)cc1 | 10.7% (inactive)
Nc1c(C(=O)NCc2ccc(F)cc2)c2nc3ccccc3nc2n1CCCN1CCOCC1 | 14.5% (inactive)
CCCCCn1c(N)c(C(=O)NCCN2CCOCC2)c2nc3ccccc3nc21 | 27.3% (inactive)
Nc1c(C(=O)NCCN2CCOCC2)c2nc3ccccc3nc2n1Cc1ccccc1 | 13.8% (inactive)
COc1ccc(CCNC(=O)c2c(N)n(CCN3CCOCC3)c3nc4ccccc4nc23)cc1OC | 20.2% (inactive)
COc1ccc(CNC(=O)c2c(N)n(CCCN3CCOCC3)c3nc4ccccc4nc23)cc1 | 16.6% (inactive)
Nc1c(C(=O)NCCN2CCOCC2)c2nc3ccccc3nc2n1CCc1ccccc1 | 34.9% (inactive)
CS(=O)(=O)c1ccc(C(=O)OCC(=O)NC23CC4CC(CC(C4)C2)C3)cc1[N+](=O)[O-] | 6.01% (inactive)
Cc1c(N=C2SCC(=O)N2/N=C\c2ccc(Br)cc2)c(=O)n(-c2ccccc2)n1C | 2.9% (inactive)
Cn1c(N)c(C(=O)COC(=O)CCCc2nc3ccccc3s2)c(=O)n(C)c1=O | 3.44% (inactive)
COc1cc(C(=O)NCCc2ccc(S(=O)(=O)N3CCCC3)cc2)cc(OC)c1OC | -6.26% (inactive)
CCCC1(C(=O)OCC)NC(c2ccc(O)cc2)C2C(=O)N(c3ccc4c(c3)OCCO4)C(=O)C21 (stereo unspecified) | 11.1% (inactive)
COc1cccc(NC(=O)NC2CCCc3ccccc32)c1 (stereo unspecified) | 0.07% (inactive)
O=C(O)CSc1c2c(nc3cc(C(=O)NCCN4CCOCC4)ccc13)CCC2 | -7.4% (inactive)
O=C(NCCCN1CCOCC1)c1ccc(CS(=O)(=O)Cc2ccc(Cl)cc2)o1 | 2.9% (inactive)
Cc1ccc(Nc2c([N+](=O)[O-])c(=O)oc3ccccc23)cc1C | 60.5% (inactive)
O=c1oc2ccccc2c(Nc2ccccc2)c1[N+](=O)[O-] | -3.06% (inactive)
CN1C(=O)NC(=O)/C(=C\C=C\c2ccccc2[N+](=O)[O-])C1=O | 3.14% (inactive)
N#C/C(=C\c1ccc(N2CCOCC2)o1)C(=O)NCCc1ccccc1 | 1.46% (inactive)

SMILES | inhibition
N#C/C(=C/c1ccc(Br)s1)C(=O)NCCc1c[nH]c2ccccc12 | -14% (inactive)
O=C(Nc1ccccc1)N(Cc1ccccc1)Cc1ccccc1 | 9.83% (inactive)
C=CCNC(=O)Nc1cc(Cl)ccc1OC | -2.63% (inactive)
Cc1cc(C(=O)COc2ccc3ccc(=O)oc3c2)c(C)n1C | -5.12% (inactive)
CC(=O)c1cccc(OCC(=O)c2cc(C)n(-c3cc(C)on3)c2C)c1 | 17.2% (inactive)
Cc1ccc2occ(C3N[C@H](C(=O)O)CS3)c(=O)c2c1 (stereo partly specified) | -2.55% (inactive)
COc1ccc(NS(=O)(=O)c2ccc3nc(COc4ccc5ccccc5c4)[nH]c3c2)cc1 | 15.1% (inactive)
COc1ccc(NS(=O)(=O)c2ccc3nc(COc4ccc(C#N)cc4)[nH]c3c2)cc1 | 12.1% (inactive)
CC(=O)c1c(C)nn(CC(O)Cn2c3c(c4cc(C)ccc42)CCCC3=O)c1C (stereo unspecified) | 7.8% (inactive)
COc1cccc(-n2nnc3c(=O)n(CC(=O)N4CCC(Cc5ccccc5)CC4)cnc32)c1 | 2.62% (inactive)
COc1ccc(-n2nnc3c(=O)n(CC(=O)N4CCC(Cc5ccccc5)CC4)cnc32)cc1 | -2.81% (inactive)
O=C1[C@@H]2[C@@H]3C[C@@H]([C@H]4ON=C(c5ccc(OCc6ccccc6)cc5)[C@@H]34)[C@@H]2C(=O)N1c1ccc2c(c1)OCO2 | 0.02% (inactive)
O=C(Nc1ccc(-c2cnco2)cc1)c1ccccc1 | 3.05% (inactive)
O=C(Nc1ccc(-c2cnco2)cc1)c1ccc(Cl)cc1 | -6.64% (inactive)
Cc1cc(C(C)(C)C)ccc1OCCn1ccnc1 | -6.1% (inactive)
O=C(Cc1ccccc1)N/N=C/c1ccccc1Cl | 7.74% (inactive)
COc1ccc(-c2noc(CCCC(=O)Nc3ccc(C(N)=O)cc3)n2)cc1 | -9.14% (inactive)
Cc1cccc(-c2noc(CCC(=O)Nc3ccc(C(N)=O)cc3)n2)c1 | 0.33% (inactive)
Cc1cccc(-c2noc(CCC(=O)Nc3ccccc3)n2)c1 | 1.97% (inactive)
CC(C)CNC(=O)CCc1nc(-c2ccccc2)no1 | -9.52% (inactive)
Cc1cccc(-c2noc(CCCC(=O)Nc3ccc(C(N)=O)cc3)n2)c1 | 0.64% (inactive)
CCOC(=O)c1cccc(NC(=O)CCc2nc(-c3ccccc3F)no2)c1 | 66.8% (inactive)
Cc1ccc(-c2noc(CCC(=O)Nc3ccccc3C)n2)cc1 | 13.8% (inactive)

SMILES | inhibition
O=C(O)CCc1nc(-c2ccc(Cl)cc2)no1 | -0.01% (inactive)
O=C(CCc1ccccc1)NCCc1nc2ccccc2[nH]1 | -3.29% (inactive)
CCN(c1ccccc1)S(=O)(=O)c1ccc(Cl)c(NC(=O)CN2C(=O)NC3(CCCC3)C2=O)c1 | -9.72% (inactive)
CCC(C)(C(=O)NC1CCCC1)N(C)C(=O)c1ccccn1 (stereo unspecified) | -3.46% (inactive)
COc1ccc2c(CC(=O)OCC(=O)c3ccccc3OC)coc2c1 | 3.25% (inactive)
O=C(CN1CCCCCCC1)Nc1ccc(Cl)cc1Cl | -1.9% (inactive)
CC1=NN(c2ccccc2)C(=O)/C1=C\c1sccc1C | -4.07% (inactive)
COC(=O)c1ccc(/C=N/OCC(=O)NCc2ccc(F)cc2)cc1 | 6.23% (inactive)
CC(C)CC1NC2(C(=O)N(C)c3ccccc32)C2C(=O)N(C(C)C)C(=O)C12 (stereo unspecified) | 0.86% (inactive)
N#Cc1c(-c2ccccc2)nc2n(-c3ccccc3)nc(C(=O)Nc3ccccc3)n2c1=O | 8.32% (inactive)
N#Cc1ccccc1CSc1nnc(Cc2ccccc2)o1 | 0.34% (inactive)
CC(C)=Cc1c(O)nc2ccccn2c1=O | -3.05% (inactive)
Cc1c(NC(=O)CSCc2ccc(Br)cc2)c(=O)n(-c2ccccc2)n1C | -6.02% (inactive)
CCc1ccccc1NC(=O)CCc1nc(-c2ccc(C)cc2)no1 | -5.75% (inactive)
NC(=O)c1ccc(NC(=O)CCCc2nc(-c3ccccc3Cl)no2)cc1 | -1.91% (inactive)
Cc1ccc(-c2noc(CCC(=O)Nc3ccc(C)cn3)n2)cc1 | 25.6% (inactive)
COc1ccccc1-c1noc(CCC(=O)Nc2ccccc2Cl)n1 | -5.64% (inactive)
O=C(/C=C/c1ccco1)N(Cc1cccc(Br)c1)C1CCS(=O)(=O)C1 (stereo unspecified) | -13.6% (inactive)
Cc1ccc(NC(=O)c2ccc(N3CCOCC3)c([N+](=O)[O-])c2)cc1S(=O)(=O)N1CCOCC1 | 5.87% (inactive)
CCN(CC)CCNCc1cc(Cl)c(OCC(=O)Nc2ccccc2)c(OC)c1 | 7.36% (inactive)
COc1cc(CNCC(C)C)cc(Br)c1OCC(=O)Nc1ccccc1 | 0.75% (inactive)
O=C(Cn1c2[n+](c3ccccc31)CC(O)CS2)c1ccccc1 (stereo unspecified) | -6.67% (inactive)
